The labels stand for the following.
B1: PhoQ; a variant is named by its letters at X, in order, P23837 (parent)
chain: MKKLLRLFFPLSLRVRFLLATAAVVLVLSLAYGMVALIGYSVSFDKTTFRLLRGESNLFYTLAKWENNKLHVELPENIDKQSPTMTLIYDENGQLLWAQRDVPWLMKMIQPDWLKSNGFHEIEADVNDTSLLLSGDHSIQQQLQEVREDDDDAEMTHSVAVNVYPATSRMPKLTIVVVDTIPVELKSSYMVWSWFIYVLSANLLLVIPLLWVAAWWSLRPIEALAKEVRELEEHNRELLNPATTRELTSLVRNLNRLLKSERERYDKYRTTLTDLTHSLKTPLXXLQXXLRSLRSEKMSVSDAEPVMLEQISRISQQIGYYLHRASMRGGTLLSRELHPVAPLLDNLTSALNKVYQRKGVNISLDISPEISFVGEQNDFVEVMGNVLDNACKYCLEFVEISARQTDEHLYIVVEDDGPGIPLSKREVIFDRGQRVDTLRPGQGVGLAVAREITEQYEGKIVAGESMLGGARMEVIFGRQHSAPKDE

Over roughly 140,000 sequences, “enrichment ratio after two sorts for PhoP signalling” has its median near 0; the highest 2% begin near 11. This excerpt belongs to a sample that is enriched for the highest values.

Variants of B1 are the subject of the experiment. Description: enrichment ratio after two sorts for PhoP signalling (ratio (wild type AVST 3.29)); higher = more functional. The conditions noted are these: with PhoP (E. coli).
In the case of EPTI, the enrichment ratio is at most 0.25.
Take MAHQ: the enrichment ratio is at most 0.25.
With EKMC, the enrichment ratio was at most 0.25.
As for QEGH, the figure is 24.6; as for QIGH, 14; as for SNTH, 7.23.
As to SRGH, the enrichment ratio was at most 0.25.
The figure for STGH is 17.1; for YTGH it is at most 0.25.
The figure for QIYH is at most 0.25.
For QITH, the enrichment ratio is at most 0.25.
The figure for QGGH is at most 0.25; for SNGH it is 23.3.
The figure for SNGP is at most 0.25; for QRGH it is at most 0.25; for YAAS it is at most 0.25.
As for QNYF, the figure is at most 0.25; as for GMNL, at most 0.25; as for SKVD, at most 0.25.
Consider LATP, for which the enrichment ratio was at most 0.25.
As for DRAC, the figure is at most 0.25.
On to VPLT, for which the enrichment ratio is at most 0.25.
With GGVS, the enrichment ratio was at most 0.25.
With FTAL, the enrichment ratio came out at 0.293.
Take QVGH: the enrichment ratio worked out at 15.9.
The figure for QVTH is at most 0.25.
QVGP: the enrichment ratio is at most 0.25.
Take LEMG: the enrichment ratio stood at 11.8.
Turning to LEMK, the enrichment ratio is at most 0.25.
The figure for LEMS is 8.78; for LEEG it is at most 0.25; for LEGM it is at most 0.25.
In the case of LEMM, the enrichment ratio is 11.3.
As for LEWV, the figure is 11.9; as for LEGG, at most 0.25; as for LEMV, 12.9.
The figure for LRMM is at most 0.25.
The figure for LEIV is at most 0.25; for LEWI it is 2.42.
With FPFR, the enrichment ratio is at most 0.25.
The figure for FVFS is at most 0.25.
As for GEKH, the figure is at most 0.25; as for QGKV, at most 0.25; as for SSGP, at most 0.25.
Regarding EPLM, the enrichment ratio was at most 0.25.
The figure for ALDK is at most 0.25; for TQWT it is 0.56.
As for TQAH, the figure is 13.3.
As for TQQT, the figure is 6.08; as for EQNV, at most 0.25.
Turning to TQAT, the enrichment ratio was determined as 12.7.
As to IQNV, the enrichment ratio is at most 0.25.
Take IQAH: the enrichment ratio is at most 0.25.
The figure for NQLC is at most 0.25; for NQAH it is at most 0.25; for WQLC it is at most 0.25.
The figure for TQNV is 14.2; for TQLC it is 13.1; for MGKS it is at most 0.25.
The figure for INSM is 0.298; for IPGV it is at most 0.25; for PQPN it is at most 0.25.
On to FQNC, for which the enrichment ratio was at most 0.25.
For NNRL, the enrichment ratio is at most 0.25.
The figure for EKQI is at most 0.25.
The figure for RWFN is at most 0.25; for NWQL it is at most 0.25; for VDAW it is at most 0.25.
The figure for RNYN is at most 0.25.
With FRWR, the enrichment ratio is at most 0.25.
The figure for WYYY is at most 0.25; for TQLQ it is 5.05; for TQNI it is at most 0.25.
Turning to TQNY, the enrichment ratio is 6.18.
With TQAD, the enrichment ratio was 11.6.
Turning to TQET, the enrichment ratio was at most 0.25.
The figure for TQLS is 17.6; for TQRA it is at most 0.25; for TQNT it is 15.4.
Take LAAD: the enrichment ratio was at most 0.25.
The figure for TQNS is 12.8; for TQAA it is 3.31.
The figure for TQNW is at most 0.25; for PAWD it is at most 0.25.
As to SEAL, the enrichment ratio was determined as 7.85.
Take GSHA: the enrichment ratio is at most 0.25.
As for AKYV, the figure is at most 0.25; as for FLDC, at most 0.25; as for ANKM, at most 0.25.
The figure for TAGV is 5.24; for ICLI it is 5.89; for FVAK it is at most 0.25.
For the variant FELQ, the enrichment ratio is 8.46.
As for IHIG, the figure is at most 0.25; as for TQLA, 4.57; as for TQMT, 14.6.
As for TQRH, the figure is at most 0.25; as for EQMT, at most 0.25.
As for FQMT, the figure is at most 0.25; as for TQNH, 16.3; as for TQKH, at most 0.25.
Consider TQLK, for which the enrichment ratio is 4.42.
On to TQLT, for which the enrichment ratio was found to be 18.8.
The figure for NNDT is at most 0.25; for FCNF it is at most 0.25; for MPFQ it is at most 0.25.
Regarding RPVE, the enrichment ratio is at most 0.25.
As for VATR, the figure is at most 0.25.
With FKHE, the enrichment ratio is at most 0.25.
In the case of YRPV, the enrichment ratio was at most 0.25.
As for VMPF, the figure is at most 0.25; as for AQGT, 3.18.
With AQAL, the enrichment ratio was 18.4.
Take VRAL: the enrichment ratio was at most 0.25.
Regarding MVAL, the enrichment ratio turned out to be 11.3.
For the variant TSAL, the enrichment ratio turned out to be 13.
As for NVAL, the figure is at most 0.25; as for AHAL, at most 0.25; as for FSAL, 0.667.
The figure for GVAL is 1.02.
On to ASAL, for which the enrichment ratio is 11.7.
The figure for AKAL is 11.1.
For the variant KSAL, the enrichment ratio was at most 0.25.
The figure for GNDN is 0.537; for LWNG it is at most 0.25; for QKPR it is at most 0.25.
In the case of NSMN, the enrichment ratio is at most 0.25.
The figure for RATG is at most 0.25; for TMAL it is 14.
For MMAL, the enrichment ratio worked out at 13.5.
For KMAL, the enrichment ratio was at most 0.25.
For VLAL, the enrichment ratio turned out to be 0.925.
The figure for MKAL is 4.45; for NMAL it is at most 0.25; for KCAL it is at most 0.25.
Turning to MFAL, the enrichment ratio is at most 0.25.
As for AMAL, the figure is 11.3; as for MCAL, 13.5.
As for DMAL, the figure is at most 0.25; as for FCAL, at most 0.25; as for HHKF, at most 0.25.
The figure for ICEL is at most 0.25; for LEWF it is at most 0.25.
On to GLPR, for which the enrichment ratio is at most 0.25.
As for YYHC, the figure is at most 0.25; as for TESC, 13.3.
For the variant TEHC, the enrichment ratio turned out to be 22.1.
As for YTYC, the figure is at most 0.25; as for LWEC, at most 0.25.
As for NEHC, the figure is at most 0.25; as for TEEC, 12.4.
With NESC, the enrichment ratio was at most 0.25.
Regarding QESC, the enrichment ratio turned out to be 5.96.
For the variant TEYC, the enrichment ratio amounted to 12.6.
On to HPEC, for which the enrichment ratio is at most 0.25.
As for KSYC, the figure is at most 0.25.

Source of the values: a collection of fitness landscapes (doi:10.1126/science.1257360).
